An excerpt weighted towards active compounds, which were near 5.2% of everything screened.
SMARCA2 activ – SMARCA2 function activation, primary screen; AID 652017; activation, % at 9.1 µM; MG213 cells, MMTV-luciferase reporter, dexamethasone, overnight; hit rate 1% among 370,000; in the data active means activation above about 7.8%;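 further: 0% = vehicle wells and 100% = reference activator wells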
Vif imaging – blocks HIV Vif function; HEK293T cells, Vif self-association by quenched fluorescence, imaging, 24 h; inhibition, % at 7.49 µM; hit rate 0.35% among 340,000; AID 602346; in the data active means inhibition above about 50%, passing the limit was not always enough; inconclusive means no clear call, values can overlap the other calls; inactive means below about 31%
SKN-1 block – blocks SKN-1 activity in C. elegans; C. elegans VP596 Pgst-4::GFP/RFP ratio, acrylamide-induced, 24 h; inhibition, % at 21.8 µM; hit rate 0.49% among 360,000; AID 624304;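 active means interference check ratio from 0.5 to 1.5 plus GFP to RFP signal ratio inhibition reaching or exceeding a fixed threshold, cut at about 30% in these data, passing the limit was not always enough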
GRIN3A LBD mod – modulators (binders) of human NR3A ligand-binding domain | NR3A LBD differential scanning fluorimetry, Tm shift; 0% = protein alone, 100% = glycine-bound protein | Tm shift relative to glycine control, % at 25 µM | hit rate 2.5% among 340,000 | AID 1259313;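 active means melting temperature shift of at least 10% of the positive control shift, at one fixed dose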
NadD inh – NadD (S. aureus) enzyme inhibition; hit rate 0.78% among 360,000; purified NadD enzyme, colorimetric absorbance read-out; AID 602399; inhibition, % at 20 µM; in the data active means inhibition above about 26%
esBAF inh – SWI/SNF esBAF complex inhibition. hit rate 2% among 350,000. mouse ES cells, Bmi1-luciferase knock-in reporter, 24 h; 100% = twice the neutral-well signal. reporter increase, % at 12.5 µM. AID 602393; in the data active means activation above about 40%; inconclusive means no clear call, values can overlap the other calls;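 further: 0% = median of the plate's neutral control wells and 100% = double that signal; a rise in the Bmi1 reporter signal indicates esBAF inhibition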
Ring1 derepress – confirmation of esBAF inhibitors: Ring1 de-repression in mouse ESCs; mouse ESC E14, Ring1 mRNA RT-qPCR fold change; fold change at 33 µM; 550 tested, under 10 active; shares compounds with esBAF inh;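 active means Ring1 gene expression raised more than 2-fold over untreated cells in both replicates at either tested dose; inconclusive means only one replicate above 2-fold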;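 further: Ring1 transcript normalised to actin housekeeping signal by TaqMan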
esBAF Fgf4 qPCR – confirmation of esBAF inhibitors: Fgf4 repression in mouse ESCs; shares compounds with esBAF inh; mouse ESC E14, Fgf4 mRNA qPCR fold change; hits give low values; Fgf4 expression fold change at 33 µM; hit rate 4% among 550;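 active means Fgf4 expression under 0.8 fold of control in both repeat measurements at one or both tested doses; inconclusive means under 0.8 fold in just a single repeat measurement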;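 further: Fgf4 transcript normalised to actin in duplex TaqMan qPCR; cells exposed to compound for 24 h before lysis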
Bmi1 derepress – de-represses Bmi1 in mouse ESCs, confirming esBAF inhibition. AID 743180. fold change at 33 µM. 550 tested, under 10 active. mouse ESE14 ES cells, Bmi1 mRNA qPCR fold; hits give high values. shares compounds with esBAF inh;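 active means Bmi1 expression fold change above 6 at either tested concentration, seen in replicate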;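 further: higher fold means more Bmi1 de-repression and stronger esBAF inhibition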
A549 cytotox – A549 cell cytotoxicity; shares compounds with esBAF inh; plate reader; cell viability change % (negative = cytotoxic), % at 25 µM, hits read low; 550 tested, under 10 active; call rule not given here
HepG2 cytotox SP – kills or reduces viability of HepG2 cells. shares compounds with esBAF inh. HepG2 cytotoxicity, plate reader; hits give low values. activity change, negative = inhibition, % at 25 µM. hit rate 4% among 550. AID 743189; in the data active means activity change below about -50%
HEK293 tox SP – cytotoxicity in HEK293 cells | shares compounds with esBAF inh | plate reader | activity change, negative = inhibition, % at 25 µM, hits read low | hit rate 3% among 550; in the data active means activity change below about -38%, passing the limit was not always enough
* hit, by the source's call; ? = inconclusive; nt = no result given.

SMILES	SMARCA2 activ	Vif imaging	SKN-1 block	GRIN3A LBD mod	NadD inh	esBAF inh	Ring1 derepress	esBAF Fgf4 qPCR	Bmi1 derepress	A549 cytotox	HepG2 cytotox SP	HEK293 tox SP
CC(=O)Nc1ccc(-c2csc(NC(=O)CCCc3cccs3)n2)cc1	-1.6	-6.7	-1.8	19.2*	-2.1	4.9	nt	nt	nt	nt	nt	nt
CC(C)(C)N1C(=O)c2ccccc2NC(=O)N1Cc1ccccc1	4.3	16.1	2.7	3.3	0.4	-2.9	nt	nt	nt	nt	nt	nt
COc1ccc(-n2nc(C(=O)NCC(=O)N3CCN(c4ccccc4)CC3)c3ccccc3c2=O)c(OC)c1	1.8	-5.3	-8.7	2.6	-3.5	37.2	1	0.925	1.05	-10.5	-26.2	-12.1
CO[C@@H]1CN(C)C(=O)c2ccc(NC(=O)c3nc4ccccc4s3)cc2OC[C@H](C)NC[C@@H]1C	nt	nt	nt	nt	nt	-4.5	nt	nt	nt	nt	nt	nt
Cn1ccc2c(-c3ccc(C(=O)O)cc3)cc3c(c21)C1CCC3C1 (stereo unspecified)	3.2	nt	-0.8	nt	-7.6	66.0*	1.36	0.957	1.53	-6.6	-12.5	0.9
Cc1ccc(-c2nc3cc(C)c(Br)c(C)n3c2Cc2cccc(F)c2)cc1	3.1	nt	6.5	nt	12.2	53.6*	nt	nt	nt	nt	nt	nt
COc1ccc(-c2cc(-c3nnc(-c4ccncc4)o3)c3ccccc3n2)cc1	-2.6	-2.7	0.4	-6.0	-1.1	nt	nt	nt	nt	nt	nt	nt
Cn1c2ccccc2c2cc(/C=N/NC(=O)c3cc(O)cc(O)c3)ccc21	-2.0	3.7	14.6	27.6*	18.8	-7.8	nt	nt	nt	nt	nt	nt
O=C(Nc1cccc(Cl)c1Cl)c1ccc(-c2ccccc2)cc1	4.1	21.5	-1.8	-2.1	4.8	74.3*	1.09	0.954	1.7	3.5	18.8	9.8
C[C@@H]1CN([C@H](C)CO)C(=O)c2cc(N(C)C)ccc2O[C@@H]1CN(C)C(=O)Nc1ccc(C(F)(F)F)cc1	nt	nt	nt	nt	nt	-6.4	nt	nt	nt	nt	nt	nt
Oc1cccc(C=NNc2ccccn2)c1	-1.2	-7.0	9.6	-6.0	-2.1	75.6*	0.958	0.922	1.71	1.4	-19.7	4.8
C(=N\N=C\c1ccccn1)/c1ccccn1	-1.3	2.8	3.8	0.4	-5.2	8.5	nt	nt	nt	nt	nt	nt
O=C(NC1CCCC1)c1cc(-c2ccccc2O)on1	3.0	8.5	0.4	-0.2	-4.3	60.6*	1.29	0.803	1.42	-13.1	9.3	-5.9
COc1ccc(S(=O)(=O)Nc2cc(C(=O)NC3CCCCCC3)ccc2N2CCOCC2)cc1	nt	4.4	16.2	-1.1	-4.3	37.7	1.06	1	1.85	3.7	-46.1	-4.7
C[C@@H]1CCCCO[C@H](CN(C)S(=O)(=O)c2ccc(F)cc2)[C@H](C)CN([C@@H](C)CO)C(=O)c2cc(NC(=O)C3CCCCC3)ccc2O1	nt	nt	nt	nt	nt	0.4	nt	nt	nt	nt	nt	nt
COC(=O)c1cc2occc2n1CC(=O)Nc1cc(OC)cc(OC)c1	-2.5	-0.2	-0.3	11.3*	-1.8	nt	nt	nt	nt	nt	nt	nt
COc1ccc(C(=O)NC(=S)Nc2ccccc2F)cc1	0.5	5.0	9.6	-0.6	0.5	nt	nt	nt	nt	nt	nt	nt
COc1ccc(S(=O)(=O)N(C)C[C@@H]2OCCCC[C@H](C)Oc3ccc(NC(=O)Nc4ccccc4)cc3C(=O)N([C@@H](C)CO)C[C@@H]2C)cc1	nt	nt	nt	nt	nt	3.4	nt	nt	nt	nt	nt	nt
O=C(NC1CCCC1)[C@H]1[C@H](CO)[C@H]2Cn3c(ccc(-c4cccnc4)c3=O)[C@H]2N1CC1CC1	nt	nt	nt	nt	nt	4.7	nt	nt	nt	nt	nt	nt
Cc1nc(-c2ccc(NC(=O)c3ccco3)cc2)cs1	-4.3	-6.0	9.4	3.6	-1.2	-77.3	nt	nt	nt	nt	nt	nt
Cc1ccc(S(=O)(=O)Nc2cccc3c2O[C@H](CN(C)Cc2ccc(C(=O)O)cc2)[C@H](C)CN([C@H](C)CO)C3=O)cc1	nt	nt	nt	nt	nt	-3.4	nt	nt	nt	nt	nt	nt
O=C(NCC(c1cccnc1)N1CCN(c2ccc(F)cc2)CC1)c1ccc2c(c1)OCO2 (stereo unspecified)	-0.1	-9.7	42.3*	0.5	-2.1	-0.8	nt	nt	nt	nt	nt	nt
Cc1ccc(NC(=O)c2ccc(COc3ccccc3)o2)nc1	3.2	-4.0	-7.2	2.9	-3.3	21.0	nt	nt	nt	nt	nt	nt
C[C@@H]1CN([C@@H](C)CO)C(=O)c2cc(C#CC3CCCC3)cnc2O[C@@H]1CN(C)C(=O)Cc1ccccn1	nt	nt	nt	nt	nt	4.5	nt	nt	nt	nt	nt	nt
C/C=C/c1ccc([C@@H]2[C@H](CO)N(C(=O)NCCC)[C@H]2CNC(=O)C2CCC2)cc1	nt	nt	nt	nt	nt	0.6	nt	nt	nt	nt	nt	nt
SMILES	SMARCA2 activ	Vif imaging	SKN-1 block	GRIN3A LBD mod	NadD inh	esBAF inh	Ring1 derepress	esBAF Fgf4 qPCR	Bmi1 derepress	A549 cytotox	HepG2 cytotox SP	HEK293 tox SP
NS(=O)(=O)c1ccc(NC(=S)NC(=O)c2cccs2)cc1	3.2	24.6	0.3	-0.9	-6.6	-3.4	nt	nt	nt	nt	nt	nt
Fc1ccc2nc(Nc3nc4cc5c(cc4s3)OCCO5)sc2c1	6.4	-4.6	5.0	3.8	28.9	nt	nt	nt	nt	nt	nt	nt
COc1ccc(C(=O)c2ccc(Cl)cc2)cc1	1.1	4.6	19.0	0.0	1.1	45.8*	nt	nt	nt	nt	nt	nt
O=C(Nc1cccnc1)c1ccc(Cl)c(S(=O)(=O)N2CCc3ccccc32)c1	-4.6	-8.3	15.5	2.5	-1.4	nt	nt	nt	nt	nt	nt	nt
CCN1C(=O)C2C(c3ccccc3F)NC(Cc3ccc(O)cc3)(C(=O)OC)C2C1=O (stereo unspecified)	-1.3	-12.8	37.2*	0.8	0.5	7.1	nt	nt	nt	nt	nt	nt
O=C(C[C@@H]1C[C@H]2c3cc(NC(=O)Nc4ccccc4)ccc3O[C@H]2[C@@H](CO)O1)NCC1CC1	nt	nt	nt	nt	nt	3.2	nt	nt	nt	nt	nt	nt
C(=NN=Cc1c[nH]c2ccccc12)c1c[nH]c2ccccc12	3.6	nt	29.7	nt	0.5	74.1*	1.18	0.956	1.62	0.0	-26.5	-3.1
C[C@@H](NC(=O)C[C@@H]1CC[C@@H]2[C@H](COC[C@H](O)CN2C)O1)c1ccccc1	nt	nt	nt	nt	nt	5.7	nt	nt	nt	nt	nt	nt

Screening data from PubChem BioAssay.
